Source: PubChem BioAssay
Vaccinia Venus: vaccinia inhibition (Venus reporter); Potency, µM (highest dose often 36.5 µM), for the others: at the highest dose activity change, negative = inhibition, hits mostly inhibitors; hit rate 0.46% among 330,000; Vaccinia virus Venus reporter expression, fluorescence; calls by dose curve; tested in A549 cells; also: nearly all actives have a fitted effect of over 30% in size
VACV mCherry inh: vaccinia inhibition (mCherry reporter) | Potency, µM (titrated, usually from 36.5 µM), inactives show top-dose activity change, negative = inhibition, usual class: inhibitors | Vaccinia virus mCherry reporter infection, fluorescence | hit rate 0.63% among 310,000; calls by dose curve; tested in A549 cells; also: nearly all actives have a fitted effect of over 35% in size
LASV entry inh: inhibitors of Lassa virus binding or cell entry. Potency, µM (highest dose often 37.9 µM), for the others: at the top dose activity change, negative = inhibition, hits mostly inhibitors. hit rate 1.2% among 300,000. Lassa virus pseudotype entry inhibition, cell reporter; calls by dose curve; tested in HEK293 cells; also: nearly all actives have a fitted effect of over 50% in size
Marburg entry inh: inhibitors of Marburg virus binding or cell entry. Marburg virus pseudotyped entry inhibition, cell reporter. Potency, µM (titrated, usually from 37.8 µM), for the others: top-dose activity change, negative = inhibition, actives largely listed as inhibitors. hit rate 1.8% among 300,000; calls by dose curve; tested in HEK293 cells
FMDV antiviral: blocks foot and mouth disease virus; FMDV antiviral cell-based qHTS; Potency, µM (doses to about 57.9 µM), for inactives: top-dose activity change, negative = inhibition, actives largely listed as inhibitors; hit rate 1.2% among 410,000; AID 1159524; calls by dose curve; tested in HEK293T cells; also: read-out not given here; nearly all actives have a fitted effect of over 45% in size
Active calls of the source: *; [ ] = remark or other dose. This is a sample that favours compounds with a hit; in the whole collection about 3.2% have one here. % is scaled to controls: 0 for no effect and ±100 for the full control effect; potency is read from the fitted curve at half-maximal effect.

For CCCCN(CCCC)c1nc(-c2ccccc2)nc2ccccc12 the results were Vaccinia Venus -0.6%, VACV mCherry inh -5.3%, LASV entry inh -1.8%[46.1 µM] and FMDV antiviral -19.0%.
`COC(=O)[C@@H]1CCCN1C(=O)c1c(OC)cc(=O)n2c1CCN(Cc1ccc3nsnc3c1)CC2` gave Vaccinia Venus -6.6%, VACV mCherry inh -10.3% and FMDV antiviral -4.1%.
CCc1ccc(NC(=O)CSc2nc(NS(=O)(=O)c3ccccc3)cc(=O)[nH]2)cc1 was read as Vaccinia Venus -2.9%, VACV mCherry inh 8.91µM*, LASV entry inh inconclusive, Marburg entry inh 3.16µM* and FMDV antiviral -1.5%.
`CN(C)c1ccc(/C=C/c2nc3ccccc3c(=O)[nH]2)cc1` gave Vaccinia Venus -15.0%, VACV mCherry inh inactive and FMDV antiviral 10µM*.
For Cc1ccccc1N1CCN(C2CCCN(C(=O)c3cn4cccc(C)c4n3)C2)CC1 (stereo not given) the results were FMDV antiviral 44.7µM*.
For CCCc1nc2c(C)ccc(C)c2c(N)c1CC the results were LASV entry inh -24.4%, Marburg entry inh 9.2µM* and FMDV antiviral -20.6%.
`CC(C)=CCC/C(C)=C/CO/N=C1/C[C@@H](O)[C@@H](O)[C@@H]2[C@@H]3C(=O)N(c4cccc(Oc5ccccc5)c4)C(=O)[C@H]3CC[C@@H]12` gave Marburg entry inh 26.1%[14.2 µM].
CCOC(=O)c1c(C)oc2nc(C)nc(N3CCN(c4cccc(C(F)(F)F)c4)CC3)c12 was read as Vaccinia Venus -25.6%, VACV mCherry inh -20.9%, LASV entry inh -13.6%[46.1 µM] and FMDV antiviral inconclusive.
Screening Cc1onc(-c2ccccc2)c1C(=O)N/N=C/c1c[nH]c2ccccc12 returned Vaccinia Venus -17.4%, VACV mCherry inh -40.2%, LASV entry inh 10µM*, Marburg entry inh 2.6%[46.1 µM] and FMDV antiviral inconclusive.
`CCNC(=O)/C(C#N)=C/c1c(N2CCCCCC2)nc2c(C)cccn2c1=O` gave Vaccinia Venus inconclusive, VACV mCherry inh inconclusive, LASV entry inh 8.91µM*, Marburg entry inh inconclusive and FMDV antiviral -2.3%.
Screening Cc1ccc2c(c1)c1ncnc(N3CCC4(CC3)OCCO4)c1n2C returned Marburg entry inh 6.8%.
`CCOC(=O)N1CCN(C(=O)CN(c2cccc(Cl)c2)S(=O)(=O)c2ccccc2)CC1` gave Vaccinia Venus 1.5%, VACV mCherry inh 2.9%, LASV entry inh -26.6%[46.1 µM], Marburg entry inh 28.5%[46.1 µM] and FMDV antiviral 12.1%.
`C=C1C(C)C2C(Cc3ccccc3)NC(=O)C23C(OC(C)=O)C=CC(C)(O)CC(C)CC=CC3C1O` (stereo not given) gave Vaccinia Venus inconclusive, VACV mCherry inh inconclusive, LASV entry inh 2.24µM*, Marburg entry inh 3.98µM* and FMDV antiviral -12.9%.
For CCN(CC)C(=O)c1ccc2nc3ccccc3nc2c1 the results were Vaccinia Venus inconclusive, VACV mCherry inh 2.24µM*, LASV entry inh 20.9%, Marburg entry inh 25.4% and FMDV antiviral 45.1%.
`CCc1ccccc1NC(=O)/C(=C/c1ccco1)c1ccccc1` gave Vaccinia Venus -25.8%, LASV entry inh 15.8µM*, Marburg entry inh inconclusive and FMDV antiviral inconclusive.
`COc1c(Cl)c(=O)oc2ccc(Cl)cc12` gave Vaccinia Venus -20.9%, VACV mCherry inh -29.5% and FMDV antiviral -0.6%.
COc1ccc(-c2n(Cc3ccccc3)c3ccccc3[n+]2Cc2ccccc2)cc1 was read as LASV entry inh 8.2µM*, Marburg entry inh 5.8µM* and FMDV antiviral inconclusive.
Cc1cc(C)n(-c2nc3ccccc3c(=O)n2OCC#N)n1 was read as Vaccinia Venus inconclusive, VACV mCherry inh 2.51µM*, LASV entry inh inconclusive, Marburg entry inh 7.94µM* and FMDV antiviral -15.5%.
`Oc1ccc(Cl)cc1/C=C/c1ccc2cccc(O)c2n1` gave Vaccinia Venus 1.9%, VACV mCherry inh inconclusive, LASV entry inh -15.8%[46.1 µM], Marburg entry inh inconclusive and FMDV antiviral 28.3%.
COc1ccc(-c2cc3nc(C)n(N)c(=O)c3s2)cc1 was read as FMDV antiviral 7.94µM*.
Screening O=C1[C@@H]2[C@H]3[C@H](O)[C@H](O)CC(=NOC[C@@H](O)COCc4ccco4)[C@@H]3CC[C@H]2C(=O)N1Cc1ccccc1 returned Marburg entry inh -3.6%[14.2 µM].
`CC(C)(C)C(=O)O/N=C(\N)Cc1ccc(-c2csnn2)cc1` gave Vaccinia Venus -14.4%, VACV mCherry inh inactive, LASV entry inh inconclusive, Marburg entry inh 8.91µM* and FMDV antiviral -6.7%.
Cn1c(=O)c2c(nc(CN3CCC(Cc4ccccc4)CC3)n2CCN2CCOCC2)n(C)c1=O was read as LASV entry inh 10.3µM*, Marburg entry inh 10.6% and FMDV antiviral 0.0%.
`c1ccc(C(NCCNC(c2ccccc2)c2ccccc2)c2ccccc2)cc1` gave LASV entry inh inconclusive, Marburg entry inh 8.2µM* and FMDV antiviral -17.5%.
CCC(=O)N1CCN(c2ccccc2NC(=O)c2ccc([N+](=O)[O-])o2)CC1 was read as Vaccinia Venus -23.4%, VACV mCherry inh inconclusive, LASV entry inh -9.8%, Marburg entry inh inconclusive and FMDV antiviral -8.8%.
Cc1ccc(Oc2nc3c(c(=O)n(Cc4ccccc4)c(=O)n3C)n2C)cc1C was read as Vaccinia Venus -4.1%, VACV mCherry inh inactive, LASV entry inh inconclusive, Marburg entry inh inconclusive and FMDV antiviral 14.1µM*.
For CN(C)S(=O)(=O)c1cccc(NC(=O)COC(=O)CCSc2ccc(Cl)cc2)c1 the results were Vaccinia Venus -9.5%, VACV mCherry inh -8.9%, LASV entry inh 10.6%, Marburg entry inh 7.1% and FMDV antiviral 43.0%.
`CCCCCCc1cc2cc(C(=O)NCc3ccccc3)c(=N)oc2cc1O` gave LASV entry inh 1.6%, Marburg entry inh inconclusive and FMDV antiviral -11.1%.
`O=C1OC(c2ccc(O)cc2)(c2ccc(O)cc2)c2ccccc21` gave Vaccinia Venus inconclusive, VACV mCherry inh -7.8%, LASV entry inh inconclusive, Marburg entry inh inconclusive and FMDV antiviral -21.0%.
CN1C[C@H](CNC(=O)OCc2ccccc2)C[C@H]2c3cccc4c3c(cn4C)C[C@@H]21 was read as Marburg entry inh inconclusive and FMDV antiviral -16.7%.
O=C(c1cccc(Cl)c1)N1CCC(=O)N([C@H](COCc2cccc(Cl)c2)Cc2ccccc2)CC1 was read as Vaccinia Venus -5.0%, VACV mCherry inh 4.5% and FMDV antiviral inconclusive.
